Screening results as filed in PubChem.
An excerpt weighted towards active compounds, which were near 12% of everything screened.
HP1b binding inh: HTS for Inhibitors of HP1-beta Chromodomain Interactions with Methylated Histone Tails | Chromobox protein homolog 1 (Homo sapiens), P83916 | Potency, µM (highest dose often 114 µM), without a hit: top-dose activity change, negative = inhibition, most hits filed as inhibitors | AlphaScreen HP1-beta / biotin-H3K9me3 peptide binding | 0.56% of 390,000 active; further: nearly all actives have a fitted effect of over 70% in size
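AlphaScreen: HP1-beta (50 nM) preformed 30 min with biotin-H3(1-18)K9me3 peptide (50 nM) in PBS pH 7.4, 0.01% Tween-20. Compound added for 30 min at RT, then streptavidin donor/nickel chelate acceptor beads (10 ug/mL) for 30 min.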
JMJD2A Tudor inh: qHTS Assay for Inhibitors of JMJD2A-Tudor Domain; Potency, µM (titrated, usually from 114 µM), inactives show top-dose activity change, negative = inhibition, usual class: inhibitors; AID 504339, 2011; AlphaScreen JMJD2A-Tudor / H3K4me3 peptide binding; Lysine-specific demethylase 4A (Homo sapiens), O75164; 4.4% of 390,000 active; further: on the % scale 0 is the no-effect control and ±100 the full control effect; nearly all actives have a fitted effect of over 50% in size
Target sequence (O75164 whole entry, looked up, the tested form may be a part): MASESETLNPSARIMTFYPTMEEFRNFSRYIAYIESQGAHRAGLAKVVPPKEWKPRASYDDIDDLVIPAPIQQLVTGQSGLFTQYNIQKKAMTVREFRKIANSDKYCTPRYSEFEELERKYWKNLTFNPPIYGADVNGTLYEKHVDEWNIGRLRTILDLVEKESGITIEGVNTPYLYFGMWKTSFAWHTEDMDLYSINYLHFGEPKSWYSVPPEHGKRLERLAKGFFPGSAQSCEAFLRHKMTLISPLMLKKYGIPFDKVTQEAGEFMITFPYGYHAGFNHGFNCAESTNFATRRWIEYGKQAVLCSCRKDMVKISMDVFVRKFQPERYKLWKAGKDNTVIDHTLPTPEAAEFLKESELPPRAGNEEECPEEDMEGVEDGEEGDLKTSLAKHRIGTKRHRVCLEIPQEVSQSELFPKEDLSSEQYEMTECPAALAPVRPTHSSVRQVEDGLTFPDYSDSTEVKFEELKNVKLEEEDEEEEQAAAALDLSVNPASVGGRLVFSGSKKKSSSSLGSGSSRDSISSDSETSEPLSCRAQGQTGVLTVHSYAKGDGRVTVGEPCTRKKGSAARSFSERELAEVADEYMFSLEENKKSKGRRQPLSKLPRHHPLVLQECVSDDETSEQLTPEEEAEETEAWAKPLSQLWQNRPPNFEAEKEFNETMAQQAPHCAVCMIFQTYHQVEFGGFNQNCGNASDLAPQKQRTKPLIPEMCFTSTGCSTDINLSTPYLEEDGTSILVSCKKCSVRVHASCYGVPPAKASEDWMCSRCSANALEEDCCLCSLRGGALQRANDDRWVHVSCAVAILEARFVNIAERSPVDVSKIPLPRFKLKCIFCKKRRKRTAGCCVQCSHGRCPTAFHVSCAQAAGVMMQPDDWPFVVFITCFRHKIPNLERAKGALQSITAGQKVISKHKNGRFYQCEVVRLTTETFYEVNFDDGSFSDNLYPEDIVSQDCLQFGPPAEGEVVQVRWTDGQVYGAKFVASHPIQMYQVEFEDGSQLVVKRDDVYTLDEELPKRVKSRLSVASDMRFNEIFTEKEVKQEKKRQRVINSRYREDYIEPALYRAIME
G9a inh: qHTS Assay for Inhibitors of Histone Lysine Methyltransferase G9a. 8.8% of 350,000 active. Histone-lysine N-methyltransferase EHMT2 (Homo sapiens), Q96KQ7. Potency, µM (titrated, usually from 102 µM), for the others: top-dose activity, negative = inhibition, actives largely listed as inhibitors. G9a H3K9 monomethylation, AlphaScreen, 2 h. AID 504332, 2011; further: on the % scale 0 is the no-effect control and ±100 the full control effect; nearly all actives have a fitted effect of over 75% in size
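Compounds were preincubated with 20 nM G9a for 15 min, after which biotinylated H3K9 peptide (500 nM) and SAM (20 uM) started a 2 h room-temperature reaction. Monomethylated product was quantified by antibody-based AlphaScreen chemiluminescence.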
Sfp PPTase inh: qHTS Assay for Inhibitors of Bacillus subtilis Sfp phosphopantetheinyl transferase (PPTase) | 4'-phosphopantetheinyl transferase ffp (Bacillus subtilis), Q9F4F7 | Biochemical Sfp PPTase activity, qHTS | Potency, µM, for the others: largest response in the series, negative = inhibition, usual class: inhibitors | 3.5% of 310,000 active;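 further: the enzyme is Sfp with the accession as filed and its product quenches rhodamine fluorescence; 0% = enzyme reaction without inhibitor and -100% = no enzyme wells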
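Buffer: 50 mM Hepes-Na pH 7.6, 10 mM MgCl2, 0.01% Nonidet P-40, 0.01% BSA. Enzyme 15 nM, pre-exposed to compound 15 min; substrates then added and fluorescence change tracked over 30 min.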
BAZ2B block: qHTS Assay for Inhibitors of BAZ2B; Bromodomain adjacent to zinc finger domain protein 2B (Homo sapiens), Q9UIF8; AID 504333, 2011; Potency, µM (series often up to 114 µM), for the others: top-dose activity change, negative = inhibition, usual class: inhibitors; 4.4% of 360,000 active; AlphaScreen BAZ2B-H3K14Ac peptide displacement; further: on the % scale 0 is the no-effect control and ±100 the full control effect; nearly all actives have a fitted effect of over 60% in size
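Inhibition is scored as reduced AlphaScreen emission. The BAZ2B/b-H3(5-23)K14Ac complex (50 nM each) in PBS pH 7.4, 0.01% Tween-20 meets compound (up to 110 uM) for 30 min at RT before bead addition.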
Numbers without * were called inactive; u = inconclusive; x = not tested or not shown; ! = repeats disagree; [ ] = remark or other dose. The call rests on the fitted dose curve; in most records, active means well fitted curve in the direction sought with a large enough effect; inconclusive means small, poorly fitted or top-dose-only effect, or another doubt; inactive means no such curve, though single readings can be large; an effect the other way counts as inactive or inconclusive. Potency means the concentration at half of the fitted maximal effect.

SMILES	HP1b binding inh	JMJD2A Tudor inh	G9a inh	Sfp PPTase inh	BAZ2B block
CCC1(c2ccccc2)NC(=S)N(c2ccc(C)c(C)c2)N1 (configuration not stated)	17.1%	u	7.94µM*	8.91µM*	u
CCN(CC)c1ccc(NC(=O)c2c(C)noc2C)cc1	15.4%	-26.5%	28.2µM*	-4.0%	u
CN(CC(=O)Nc1cccc(F)c1)CC(=O)N1CCCCC1	33.8%	-13.4%	u	x	-32.4%
COc1ccc2[nH]cc(C(=O)CCl)c2c1	61.4%	-5.4%	u	7.5%	-7.5%
COc1ccc(N=Cc2c(O)n(-c3ccc(OC)cc3)c(=O)c3ccccc23)cc1	21.5%	-14.7%	-25.7%	-25.7%	-18.1%
O=C(O)c1ccc(N/N=C/c2ccc(OC(=O)c3cccc(Cl)c3)cc2)cc1	u	-19.1%[11.4 µM]	1.7%[12.7 µM]	39.8µM*	50.1µM*
Cc1ccc(CNC(=O)CCn2cnc3ccccc3c2=O)cc1	2.0%[57 µM]	-29.4%	-12.6%[59 µM]	x	-30.2%
Cc1ccc(NC(=S)N(CCCN2CCC(C)CC2)Cc2ccco2)cc1C	13.0%	-22.5%	-11.5%	22.7%	u
COc1ccc(OCC(=O)Nc2ccc3c(c2)nc(CCn2ccccc2=O)n3C)cc1	20.3%	-0.7%	-48.1%	10.1%	-34.8%
COc1ccc(CCCc2nnc(SCC(=O)Nc3ccc(OC)cc3)o2)cc1	-4.7%	28.2µM*!	u	3.4%	3.0%
Cc1ccc(C(=O)Nc2nnc(S(=O)(=O)N3CCN(c4ccc(F)cc4)CC3)s2)cc1	22.7%	u	17.8%	9.4%	u
O.O.[Mn].[Mn].[Mn].[OH-].[OH-]	x	x	x	-10.8%	x
O=C(Nc1c(Cl)cc([N+](=O)[O-])cc1Cl)c1cc(Cl)cc(Cl)c1O	-5.7%	u	x	x	x
CCOc1ccc(NC(=O)CN(C)Cc2cc(=O)n3c(-c4ccccc4)csc3n2)cc1OCC	5.5%	-26.1%	50.1µM*	0.8%	u
CCOC(=O)c1cc(-c2cccs2)nc2c1c(C)nn2-c1ccccn1	59.0%	-4.5%	32.8%	u	7.3%
CCOc1ccc2c(O)csc2c1	-11.1%	u	u	50.1µM*	-11.1%
CCNC(=O)c1ccc(C2SCC(=O)N2CCc2ccccc2)cc1 (configuration not stated)	24.1%	7.1%	2.5%[59 µM]	-6.2%	11.7%
COc1cccc(NC(=O)CSC2=Nc3ccccc3C3=NC(CC(=O)NCCc4ccccc4)C(=O)N23)c1 (configuration not stated)	20.0%	-21.3%	33.8%[59 µM]	x	8.5%
CN(CC(=O)Nc1cccc(F)c1)C(=O)c1cc(-c2cccs2)nn1-c1ccccc1	14.3%	-23.4%	50.1µM*	x	u
O=C(Cn1cc(S(=O)(=O)c2ccccc2)c(=O)c2cc3c(cc21)OCO3)Nc1ccccc1	28.6%	-12.6%	-30.7%[59 µM]	x	-32.9%
CCOC(=O)C1CCN(c2ncnc3c2nc2n3CCCCC2)CC1	8.0%	-16.5%	8.5%[59 µM]	x	-4.5%
CCC(=O)C1=C(c2ccc(OC)c(OC)c2)N(C(=O)CC)n2c(CC)nnc2S1	37.9%	-12.3%	17.0%[59 µM]	x	-23.0%
CCCCn1c(N)c(N(CC)C(=O)C2=COCCO2)c(=O)[nH]c1=O	16.9%	-11.7%	u	x	-1.0%
Cc1ccc(S(=O)(=O)N(C)c2ccc(C(=O)NCc3ccccc3F)cc2)cc1	25.3%	-3.7%	50.1µM*	x	-1.3%
CCN1CCN(c2oc(-c3ccccc3)nc2S(=O)(=O)c2ccc(C)cc2)CC1	-20.2%	u	39.8µM*	x	50.1µM*
SMILES	HP1b binding inh	JMJD2A Tudor inh	G9a inh	Sfp PPTase inh	BAZ2B block
O=C(NCCc1ccccc1)/C(=C/c1ccco1)c1ccccc1	-18.0%	-32.7%	10µM*	6.31µM*	u
COc1ccc(CCNC(=O)COC(=O)c2ccco2)cc1OC	29.3%	-3.0%	-4.2%	1.4%	8.7%
CCc1noc(C)c1C(=O)N1CCN(S(=O)(=O)c2ccccc2C(F)(F)F)CC1	32.8%	8.4%	-10.6%[12.7 µM]	x	4.8%
CC(C)C(=O)NC(=S)Nc1nnn(C)n1	u	1.12µM*	8.91µM*	-90.2%	56.2µM*
COc1ccccc1N1CCN(CCCCNS(=O)(=O)c2cccc3c(N(C)C)cccc23)CC1	x	x	26.7µM*	x	x
CN1CCN(C(=O)Cn2ncc3c4ccccc4n(Cc4ccc(F)cc4)c3c2=O)CC1	33.7%	-6.7%	4.7%[59 µM]	x	-3.8%
COc1ccc(NC2c3ccccc3C(=O)N2c2ccccn2)cc1 (configuration not stated)	4.9%	-35.1%	u	-8.7%	56.2µM*
CC1(C)CC(=O)C2=C(C1)N(c1cccc(O)c1)C1=C(C2)C(=O)CC(C)(C)C1	56.1%	7.8%	2.24µM*	10µM*	u
COc1ccc(-c2cc3cc(OC)c(OC)cc3c(C)n2)cc1	25.1%	0.7%	-6.4%[59 µM]	-21.7%	u
CN(C)S(=O)(=O)c1ccc(N2CCCC2)c(C(=O)OCC(=O)NC2(C#N)CCCCC2)c1	14.3%	-10.3%	u	x	5.3%
O=C(CNC(=O)c1ccc(Br)o1)Nc1ncccc1O	2.9%	u	28.2µM*	x	79.4µM*
CCCc1cc(=O)oc2cc(C)c3c(-c4cccc(OC)c4)coc3c12	43.1%	-5.6%	-1.1%[59 µM]	x	-23.0%
COc1ccc(NS(=O)(=O)c2cc3c(cc2C)N(C)CCO3)c(OC)c1	-9.8%	u	u	-8.5%	50.1µM*
COc1ccc(C(=O)NCC(c2cccnc2)N2CCN(c3ccccc3OC)CC2)cc1 (configuration not stated)	4.7%	-27.0%	u	x	-19.6%
O=C(CSc1nnnn1-c1ccccc1)Nc1ccc(N2CCOCC2)cc1	-12.2%	-7.8%	u	-0.3%	-15.9%
N#C/C(=C\c1ccc(O)c(O)c1)C(=O)N1CCc2ccccc21	u	15.8µM*	6.31µM*	x	8.91µM*
Cn1nnnc1SCCNC(=O)C1CCC(=O)N(CCc2cccc(F)c2)C1 (configuration not stated)	29.0%	10.9%	0.159µM*	13.3%	4.3%
Cc1ccc2nc(-c3ccncc3)[nH]c2c1	40.7%	-5.5%	-7.3%	5.4%	u
COc1ccc(Cl)cc1NC(=O)Cn1nc(C(F)(F)F)c2c1CCCC2	69.1%	27.8%	27.6%[59 µM]	x	26.0%
COCCn1c(=O)c(-c2ccc(OC)cc2)nc2cnc(Oc3ccccc3)nc21	x	x	5.1%[12.7 µM]	6.6%	x
CCOC(=O)C1CCCCN1Cc1ccc(-c2ccccc2)cc1 (configuration not stated)	-9.2%	20µM*	u	-23.0%	9.0%
COc1cc(OC)cc(-c2ncc3ccccn23)c1	u	2.82µM*	7.94µM*	-11.1%	31.6µM*
CN(C)c1oc(-c2ccco2)nc1C#N	25.0%	-14.1%	4.8%[59 µM]	10.4%	-4.3%
Cc1ccc(C2C3=C(CCCC3=O)N=C3c4ccccc4C(=O)C32)cc1 (configuration not stated)	u	-21.2%	44.7µM*	-15.9%	28.2µM*
O=C(O)/C=C/c1cccc(B(O)O)c1	7.1%	-6.4%	x	15.5%	x
CCSc1nc2ccccc2n1CCC(=O)O	12.9%	-11.5%	u	2.0%	5.9%
N#Cc1cccc(N=Cc2c(O)ccc3ccccc23)c1	-25.1%	35.5µM*	1.41µM*	-3.3%	-2.7%
Cc1cc([N+](=O)[O-])cc(/C=N/n2c(C)nc3ccccc3c2=O)c1O	32.6%	u	-36.6%	19.2%	79.4µM*
